Data as given in PubChem BioAssay (NCATS).
Results filed as inconclusive are left out. Activity calls are given as the source filed them. Unless noted, calls come from the whole dose curve.

Legend:
[1] = qHTS for Inhibitors of the Functional Ribonucleoprotein Complex (vRNP) of Lassa (LASV) Arenavirus: LASV Primary Screen - GLuc reporter signal (AID 1347082; calls by dose curve; tested in HEK293 reporter line; note: nearly all actives have a fitted effect of over 60% in size)
[2] = qHTS for Inhibitors of the Functional Ribonucleoprotein Complex (vRNP) of Lassa (LASV) Arenavirus: Viability assay - alamar blue signal for LASV Primary Screen (AID 1347083; calls by dose curve; tested in HEK293 reporter line; note: nearly all actives have a fitted effect of over 80% in size)
[3] = qHTS for Inhibitors of the Functional Ribonucleoprotein Complex (vRNP) of Lymphocytic Choriomeningitis Arenaviruses (LCMV): Viability assay - alamar blue signal for LCMV Primary Screen (AID 1347085; calls by dose curve; tested in HEK293 reporter line; note: nearly all actives have a fitted effect of over 80% in size)
[4] = target: Nucleoprotein (Lymphocytic choriomeningitis virus (strain Armstrong)) (UniProt P09992); assay: qHTS for Inhibitors of the Functional Ribonucleoprotein Complex (vRNP) of Lymphocytic Choriomeningitis Arenaviruses (LCMV): LCMV Primary Screen - GLuc reporter signal (AID 1347086); note: nearly all actives have a fitted effect of over 70% in size
Chain of Nucleoprotein (Lymphocytic choriomeningitis virus (strain Armstrong)) (P09992 whole entry, looked up): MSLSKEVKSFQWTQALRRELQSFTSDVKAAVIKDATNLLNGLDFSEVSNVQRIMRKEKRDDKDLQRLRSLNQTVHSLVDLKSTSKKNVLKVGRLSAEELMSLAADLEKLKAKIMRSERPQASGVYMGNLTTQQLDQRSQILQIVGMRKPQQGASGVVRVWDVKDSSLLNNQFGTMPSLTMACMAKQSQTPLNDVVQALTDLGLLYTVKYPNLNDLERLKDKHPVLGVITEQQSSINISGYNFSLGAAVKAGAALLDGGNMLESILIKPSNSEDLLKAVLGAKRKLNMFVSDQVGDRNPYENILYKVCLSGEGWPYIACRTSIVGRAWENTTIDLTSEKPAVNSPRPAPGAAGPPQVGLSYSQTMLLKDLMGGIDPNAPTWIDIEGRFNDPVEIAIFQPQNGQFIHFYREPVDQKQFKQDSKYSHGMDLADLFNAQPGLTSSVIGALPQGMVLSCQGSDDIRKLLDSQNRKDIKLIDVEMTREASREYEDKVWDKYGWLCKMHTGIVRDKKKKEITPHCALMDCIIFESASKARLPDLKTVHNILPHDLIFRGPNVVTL
% is set by controls: 0 for no effect and ±100 for the full control effect.
Note: series mostly up to about 57 µM.

NCCNc1cccc2ccccc12
inactive: Potency [1] | Potency [2] | Potency [3] | Potency [4]

Cc1cc(C(C)(C)C)c(O)c(C(C)(C)C)c1
inactive: Potency [1] | Potency [2] | Potency [3] | Potency [4]

FC(F)(F)C(F)(F)C(F)(F)C(F)(F)C(F)(F)C(F)(F)C(F)(F)C(F)(F)Br
inactive: Potency [1] | Potency [2] | Potency [3] | Potency [4]

CC1=C(C)C(=O)C(C(CCCCCC(=O)O)c2ccccc2)=C(C)C1=O (stereo unspecified)
inactive: Potency [1] | Potency [2] | Potency [3] | Potency [4]

O=C1OC(OC(=O)c2cccnc2Nc2cccc(C(F)(F)F)c2)c2ccccc21 (stereo unspecified)
inactive: Potency [1] | Potency [2] | Potency [3] | Potency [4]

O=C(/C=C/c1ccc(O)c(O)c1)O[C@@H]1C[C@@](OC(=O)/C=C/c2ccc(O)c(O)c2)(C(=O)O)C[C@@H](O)[C@@H]1O
inactive: Potency [1] | Potency [2] | Potency [3] | Potency [4]

COc1ccc2c(c1)C(=O)N(CCc1ccc(S(=O)(=O)NC(=O)NC3CCCCC3)cc1)C(=O)C2(C)C
inactive: Potency [1] | Potency [2] | Potency [3] | Potency [4]

CC(=O)N1CCN(c2ccc(O)cc2)CC1
inactive: Potency [1] | Potency [2] | Potency [3] | Potency [4]

CCN(CC)CCNC(C(=O)OCCC(C)C)c1ccccc1 (stereo unspecified)
inactive: Potency [1] | Potency [2] | Potency [3] | Potency [4]

C[C@@H]1CC[C@@]2(OC1)O[C@H]1C[C@H]3[C@@H]4CC[C@H]5C[C@@H](O)CC[C@]5(C)[C@H]4CC(=O)[C@]3(C)[C@H]1[C@@H]2C
inactive: activity change, negative = inhibition [1] -9.4% [at 5.82 µM] | activity change, negative = reduced viability [2] -7.37% [at 5.82 µM] | activity change, negative = lower viability [3] -0.186% [at 5.82 µM] | activity change, negative = inhibition [4] 19.7% [at 5.82 µM]

C[C@@H]1CCN(C(=O)[C@H](CCCN=C(N)N)NS(=O)(=O)c2cccc3c2NC[C@H](C)C3)[C@@H](C(=O)O)C1
inactive: Potency [1] | Potency [2] | Potency [3] | Potency [4]

COc1ccc(C(Cl)=C(c2ccc(OC)cc2)c2ccc(OC)cc2)cc1
inactive: Potency [1] | Potency [2] | Potency [3] | Potency [4]

Cc1cccc(N(C)C(=S)Oc2ccc3c(c2)CCC3)c1
inactive: Potency [1] | Potency [2] | Potency [3] | Potency [4]

c1ccc(CNCCNCc2ccccc2)cc1
inactive: Potency [1] | Potency [2] | Potency [3] | Potency [4]

CN1CCN(C2=Nc3ccccc3Sc3ccc(Cl)cc32)CC1
inactive: Potency [1] | Potency [2] | Potency [3] | Potency [4]

CC(C)COCC(CN(Cc1ccccc1)c1ccccc1)N1CCCC1 (stereo unspecified)
inactive: Potency [1] | Potency [2] | Potency [3] | Potency [4]

CC(=O)N1C[C@H](O)C[C@H]1C(=O)O
inactive: Potency [1] | Potency [2] | Potency [3] | Potency [4]

N[C@H](C(=O)O)[C@@H](O)c1ccc(O)c(O)c1
inactive: Potency [1] | Potency [2] | Potency [3] | Potency [4]

CN1CC(=O)N2[C@H](c3ccc4c(c3)OCO4)c3[nH]c4ccccc4c3C[C@@H]2C1=O
inactive: Potency [1] | Potency [2] | Potency [3] | Potency [4]

O=C(NCCc1c[nH]c2ccccc12)c1cccnc1
inactive: Potency [1] | Potency [2] | Potency [3] | Potency [4]

CCCc1ncc(C[n+]2ccccc2C)c(N)n1
inactive: Potency [1] | Potency [2] | Potency [3] | Potency [4]

CCCCOc1ccc(OCCCN2CCOCC2)cc1
inactive: Potency [1] | Potency [2] | Potency [3] | Potency [4]

CN1CCN(C2Cc3ccccc3Sc3ccc(Cl)cc32)CC1 (stereo unspecified)
inactive: Potency [1] | Potency [2] | Potency [3] | Potency [4]

Cc1ccc(C(=O)Nc2ccc(S(=O)(=O)O)c3cc(S(=O)(=O)O)cc(S(=O)(=O)O)c23)cc1NC(=O)c1cccc(NC(=O)Nc2cccc(C(=O)Nc3cc(C(=O)Nc4ccc(S(=O)(=O)O)c5cc(S(=O)(=O)O)cc(S(=O)(=O)O)c45)ccc3C)c2)c1
inactive: Potency [1] | Potency [2] | Potency [3] | Potency [4]

O=c1ccc2ccccc2o1
inactive: Potency [1] | Potency [2] | Potency [3] | Potency [4]

Oc1ccc(CCNCCCCCCNCCc2ccccc2)cc1O
inactive: Potency [1] | Potency [2] | Potency [3] | Potency [4]

COc1cc(C(=O)NCCCCCC(=O)O)cc(OC)c1OC
inactive: Potency [1] | Potency [2] | Potency [3] | Potency [4]

COCCc1ccc(OCC2CO2)cc1 (stereo unspecified)
inactive: Potency [1] | Potency [2] | Potency [3] | Potency [4]

Fc1ccc(C(c2ccc(F)cc2)N2CCNCC2)cc1
inactive: Potency [1] | Potency [2] | Potency [3] | Potency [4]

C[C@]12CCC(=O)C=C1CC[C@@H]1[C@@H]2CC[C@@]2(C)[C@H]1CC[C@]2(O)C(=O)CO
inactive: Potency [1] | Potency [2] | Potency [3] | Potency [4]

CC1=C(C(=O)OC(C)C)C(c2cccc([N+](=O)[O-])c2)C(C(=O)OC2CN(C(c3ccccc3)c3ccccc3)C2)=C(N)N1 (stereo unspecified)
inactive: Potency [1] | Potency [2] | Potency [3] | Potency [4]

O=C(O)C(=O)Nc1cccc(-c2nn[nH]n2)c1
inactive: Potency [1] | Potency [2] | Potency [3] | Potency [4]

C[N+]1(CC2COC(c3ccccc3)(c3ccccc3)O2)CCCCC1 (stereo unspecified)
inactive: Potency [1] | Potency [2] | Potency [3] | Potency [4]

Cc1cc(NC(=O)C2=C(O)c3ccccc3S(=O)(=O)N2C)no1
inactive: Potency [1] | Potency [2] | Potency [3] | Potency [4]

CCCOC(C(=O)OC1CCN(C)CC1)(c1ccccc1)c1ccccc1
inactive: Potency [1] | Potency [2] | Potency [3] | Potency [4]

COc1ccc2cc(C=O)ccc2c1
inactive: Potency [1] | Potency [2] | Potency [3] | Potency [4]

CCN1C(=O)c2ccccc2C1Nc1ccc(OCCN2CCCCC2)cc1 (stereo unspecified)
inactive: Potency [1] | Potency [2] | Potency [3] | Potency [4]

C[C@]12CCC(=O)C=C1[C@@H]1C[C@@H]1[C@H]1[C@@H]3[C@@H]4C[C@@H]4[C@@]4(CCC(=O)O4)[C@@]3(C)CC[C@@H]12
inactive: Potency [1] | Potency [2] | Potency [3] | Potency [4]

O=C(CCC1CCN(Cc2ccccc2)CC1)c1ccc2c(c1)NCCCC2
inactive: Potency [1] | Potency [2] | Potency [3] | Potency [4]

Nc1ccc(N=Nc2ccccc2)c(N)n1
inactive: Potency [1] | Potency [2] | Potency [3] | Potency [4]

CCOCCn1c(N2CCCN(C)CC2)nc2ccccc21
inactive: Potency [1] | Potency [2] | Potency [3] | Potency [4]

Nc1ccn(C2CO[C@H](CO)O2)c(=O)n1 (stereo partly specified)
inactive: Potency [1] | Potency [2] | Potency [3] | Potency [4]

CCC(C(=O)OCCN1CCOC(c2ccccc2)C1C)c1ccccc1 (stereo unspecified)
inactive: Potency [1] | Potency [2] | Potency [3] | Potency [4]

CN(Cc1ccc(C(C)(C)C)cc1)Cc1cccc2ccccc12
inactive: Potency [1] | Potency [2] | Potency [3] | Potency [4]

Cc1c(Cl)cccc1Nc1ccccc1C(=O)O
inactive: Potency [1] | Potency [2] | Potency [3] | Potency [4]

CCN1CCCC(OC(=O)C(c2ccccc2)c2ccccc2)C1 (stereo unspecified)
inactive: Potency [1] | Potency [2] | Potency [3] | Potency [4]

O=C(NCCCN1CCOCC1)c1ccc(Cl)cc1
inactive: Potency [1] | Potency [2] | Potency [3] | Potency [4]

CCN(CC)CCOC(=O)C(c1ccccc1)C1CCCCC1 (stereo unspecified)
inactive: Potency [1] | Potency [2] | Potency [3] | Potency [4]

C[C@]12CCC(=O)C=C1C=C[C@@H]1[C@@H]2CC[C@@]2(C)[C@H]1CC[C@@]21CCC(=O)O1
inactive: Potency [1] | Potency [2] | Potency [3] | Potency [4]
